“And” between values parts separate entries of the source, which are not always exact repeats. Equal values may be shown once. Where a name gives a salt, the structure may show the parent alone.
Assays:
Assay in all cases: cell viability relative to vehicle control; higher = less cytotoxic
Conditions in all cases: 10 µM
K562 = test system: K562
Outline: (§1)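 Screening covered the Selleck bioactive, kinase and epigenetic probe libraries, less identity-inconsistent compounds, on CRISPR-edited mutant clones and isogenic wild-type clones of four leukaemia lines. Cells, at 2000 per well in 50 µL medium, received a single 10 µM acoustically dispensed dose. After 48 h the supernatant was removed and CellTiter-Glo luminescence was read. Viability was analysed in Genedata Screener as percent of the on-plate vehicle control.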

MARIMO = test system: MARIMO
Outline: as §1

MOLM14 = test system: MOLM14
Outline: as §1

OCI-AML2 = test system: OCI-AML2
Outline: as §1

SMILES | cell viability (K562; SRSF2 genotype: SRSF2 P95H/wt) | cell viability (K562; SRSF2 genotype: SRSF2 wt/wt) | cell viability (MARIMO; SRSF2 genotype: SRSF2 P95H/wt) | cell viability (MARIMO; SRSF2 genotype: SRSF2 wt/wt) | cell viability (MOLM14; SRSF2 genotype: SRSF2 P95H/wt) | cell viability (MOLM14; SRSF2 genotype: SRSF2 wt/wt) | cell viability (OCI-AML2; SRSF2 genotype: P95H/wt) | cell viability (OCI-AML2; SRSF2 genotype: wt/wt)
Cc1ccc(C)c(OCCCC(C)(C)C(=O)O)c1 [Gemfibrozil (Lopid)] | 108% and 109% | 108% | 107% | 106% | 106% | 109% | 106% | 110%
COC(=O)[C@H](CCSC)NC(=O)c1ccc(NC[C@@H](N)CS)cc1-c1ccccc1 | 104% and 105% | 110% | 77.4% | 78.5% | 83.4% | 90.1% | 113% | 113%
C[C@]12C=CC(=O)C=C1CC[C@@H]1[C@@H]2C(=O)C[C@@]2(C)[C@H]1CC[C@]2(O)C(=O)CO [Prednisone (Adasone)] | 102% and 107% | 95.5% | 104% | 101% | 108% | 107% | 106% | 110%
Oc1ccc(-c2c(-c3ccccc3)nn3c(C(F)(F)F)cc(C(F)(F)F)nc23)cc1 | 87.4% and 87.6% | 83% | 85.7% | 93.3% | 75.9% | 86.1% | 92% | 103%
CN(C)Cc1ccc(S(=O)(=O)n2ccc(/C=C/C(=O)NO)c2)cc1 [Resminostat (RAS2410)] | 1.83% and 16.1% | 11.8% | 2.94% | 2.37% | 0.76% | 0.51% | 0.72% | 1.22%
COc1ccc2cc(C(=O)O)ccc2c1 [6-Methoxy-2-naphthoic acid] | 108% and 98.7% | 94.2% | 92% | 99.7% | 88.6% | 93.8% | 89.4% | 92.4%
COc1ccc([C@@H]2Sc3ccccc3N(CCN(C)C)C(=O)[C@@H]2OC(C)=O)cc1 [Diltiazem HCl] | 99.8% and 95.7% | 91.9% | 98% | 98.1% | 99.3% | 98.7% | 94.1% | 99.1%
Nc1nc(Nc2ccc(S(N)(=O)=O)cc2)nn1C(=O)c1c(F)cccc1F | 41.2% and 43.9% | 31.2% | 10.8% | 7.19% | 3.09% | 0.41% | 2.63% | 12%
COc1cc([C@@H]2Oc3cc([C@H]4Oc5cc(O)cc(O)c5C(=O)[C@@H]4O)ccc3O[C@H]2CO)ccc1O [Silymarin (Silybin B)] | 106% and 94.4% | 95.6% | 99.6% | 108% | 105% | 102% | 106% | 114%
CNC(=O)c1cc(COc2nnc(Nc3ccc(Cl)cc3)c3ccoc23)ccn1 [Telatinib (BAY 57-9352)] | 94.6% and 90.8% | 98.7% | 106% | 106% | 108% | 97.3% | 90.6% | 99.5%
CNC(=O)CN1CCC(Oc2cc3c(Nc4cccc(Cl)c4F)ncnc3cc2OC)CC1 | 85.2% and 96% | 91.9% | 93.6% | 100% | 79.5% | 93.1% | 73.8% | 79.5%
OCCOCCN1CCN(C(c2ccccc2)c2ccc(Cl)cc2)CC1 (stereo unspecified) [Hydroxyzine pamoate] | 88.7% and 98% | 100% | 79.8% | 91.8% | 79.9% | 96.4% | 87.9% | 94.6%
CCOC(=O)C=Cc1ccc(OC)cc1 [Ethyl 4-Methoxycinnamate] | 86% and 83.2% | 80% | 81.3% | 88.4% | 83.9% | 84.5% | 84.6% | 83.5%
CCCCCCOc1cc(C)c(O)c(C)c1C [HTHQ(1-O-Hexyl-2,3,5-trimethylhydroquinone)] | 93.5% and 93.8% | 106% | 89.1% | 96% | 91.1% | 102% | 98.7% | 107%
COc1c(C)c2c(c(O)c1C/C=C(\C)CCC(=O)O)C(=O)OC2 [Mycophenolic acid] | 49.9% and 48.3% | 43.2% | 42.2% | 41.6% | 10.9% | 3.65% | 13.9% | 13%
CC(C)(CO)n1cc(C(=O)c2cncc(NC(=O)Cc3ccc(Cl)cn3)c2)c2cnc(N)nc21 | 104% | 111% | 115% | 109% | 64.3% | 76.5% | 107% | 93.4%
C=CC(=O)Nc1cccc(Oc2nc(Nc3ccc(N4CCN(C)CC4)cc3)nc3ccsc23)c1 | 16.7% and 14.4% | 49.6% | 31.2% | 43.4% | 0.27% | 0.47% | 0.27% | 0.68%
CC/C(=C(/CC)c1ccc(O)cc1)c1ccc(O)cc1 [Diethylstilbestrol] | 80.1% and 78.1% | 78.8% | 84.5% | 87.1% | 75.1% | 87.8% | 74.8% | 81.4%
O=c1c(-n2ccnn2)c[nH]n1-c1cc(N2CCOCC2)ncn1 [Molidustat(BAY 85-3934)] | 96.1% and 100% | 90.2% | 81.8% | 98.1% | 87.9% | 93.6% | 85.2% | 87.9%
C[C@H]1[C@H](OC(=O)CCC(=O)O)O[C@@H]2O[C@@]3(C)CC[C@H]4[C@H](C)CC[C@@H]1[C@@]24OO3 [Artesunate] | 43.3% and 38.6% | 41.2% | 42.7% | 37.8% | 34.5% | 28.3% | 2.96% | 17.9%
CC(NC(=O)Cc1cc(F)cc(F)c1)C(=O)NC1C(=O)N(C)c2ccccc2-c2ccccc21 (stereo unspecified) | 101% and 102% | 108% | 99.7% | 94.5% | 105% | 104% | 105% | 107%
C[C@@H]1CC[C@H]2C(C)(C)[C@H]3C[C@@]12CC[C@@]3(C)O [Cedrol] | 106% and 97.2% | 96.6% | 103% | 107% | 104% | 104% | 98.2% | 112%

From the supplement of paper PMC10981050
